Screening results from PubChem.
This is a sample that favours compounds with a hit; in the whole collection about 19% have one here.
HT1080NT lethal = qHTS for induction of synthetic lethality in tumor cells producing 2HG: qHTS for the HT-1080-NT fibrosarcoma cell line | HT-1080-NT fibrosarcoma viability, CellTiter-Glo ATP luminescence, 48 h | Potency, µM (highest dose often 46.1 µM), usual class: cytotoxic | 360,000 compounds, 1.6% hits | AID 686970, 2013;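 further: NT is the 2HG producing partner of a matched IDH1 knockdown line; nearly all actives have a fitted effect of over 55% in size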
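Viability by CellTiter-Glo luminescence after 48 h compound exposure at 37C of HT-1080-NT cells (750/well, RPMI, 5% FBS). % activity scaled between DMSO wells and medium-only wells, then curve-fitted and categorized by curve class.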
IL1B secr inh = qHTS for Inhibitors of Inflammasome Signaling: IL-1-beta AlphaLISA Primary Screen; activity change, % at 57.5 µM; 360,000 compounds, 4.7% hits; THP-1 LPS/ATP IL-1B secretion, AlphaLISA, 16 h; stronger effect = lower value; AID 743279, 2014; in the data active means activity change below about -50%; inconclusive means mostly about -30% to -49%
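THP-1 cells pretreated 1 hr with compounds (up to 57.5 uM final), then stimulated with LPS (250 ng/mL final) plus ATP (1.25 mM final); secreted IL-1B measured by AlphaLISA after 16 hr, decreased signal indicating inhibition.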
TDP1 cell CPT = qHTS for Inhibitors of human tyrosyl-DNA phosphodiesterase 1 (TDP1): qHTS in cells in presence of CPT; 420,000 compounds, 12% hits; Potency, µM (highest dose often 46.2 µM), most hits filed as inhibitors; AID 686979, 2013; chicken DT40 Tdp1-/-;hTDP1 cells + 20 nM CPT, ATP luminescence, 48 h; further: nearly all actives have a fitted effect of over 55% in size
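Chicken DT40 Tdp1-/- cells stably complemented with human TDP1 were seeded at 400 cells/well in medium containing 20 nM camptothecin, exposed to pin-transferred compounds, and grown at 37 °C for at least 48 hr. Viability was read as ATP luminescence.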
TDP1 cell noCPT = qHTS for Inhibitors of human tyrosyl-DNA phosphodiesterase 1 (TDP1): qHTS in cells in absence of CPT; DT40 Tdp1-/- hTDP1 cells, no CPT, ATP luminescence, 48 h; Potency, µM (top dose mostly 46.2 µM), actives largely listed as inhibitors; 420,000 compounds, 15% hits; AID 686978, 2013; further: nearly all actives have a fitted effect of over 55% in size
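Compound effects on proliferation are scored in DT40 Tdp1-/-;hTDP1 cells in the absence of CPT. ATP levels (CellTiter-Glo luminescence) are recorded after a ≥48 hr, 37 °C incubation.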
HT1080 IDH1KD tx = qHTS for induction of synthetic lethality in tumor cells producing 2HG: qHTS for the HT-1080-IDH1KD cell line | AID 686971, 2013 | HT-1080 IDH1 knockdown viability, ATP luminescence, 48 h | 360,000 compounds, 2% hits | Potency, µM (top dose mostly 46.1 µM), most hits filed as cytotoxic
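HT-1080-IDH1KD cells (IDH1 knocked down), 750/well in RPMI with 5% FBS, treated with compound 48 h at 37 degrees C. Viability by CellTiter-Glo luminescence, normalised to DMSO and no-cell wells; concentration-response curves classed.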
Numbers stand for hits; i = inactive; ? = inconclusive; nt = no result shown; [ ] = another dose, or the depositor's remark. Unless noted, the call rests on the fitted dose curve; in most records, active means well fitted curve in the direction sought with a large enough effect; inconclusive means small, poorly fitted or top-dose-only effect, or another doubt; inactive means no such curve, though single readings can be large; an effect the other way counts as inactive or inconclusive.

SMILES	HT1080NT lethal	IL1B secr inh	TDP1 cell CPT	TDP1 cell noCPT	HT1080 IDH1KD tx
Cc1occc1C(=O)Nc1cccc(-c2nc(CNC(=O)c3cccc(C#CC(C)(C)O)c3)c(C)o2)c1	nt	nt	i[9.04 µM]	20.6µM	nt
Nc1nc2ccc(Cl)cc2c2nc(-c3ccco3)nn12	i	nt	6.3µM	8.9µM	i
O=C1C(Cc2cnc[nH]2)NC(=S)N1c1ccccc1 (stereo not drawn)	i	i	i	i	i
COc1cc(/C=C/[N+](=O)[O-])ccc1OC(=O)c1cccnc1	i	?	3.26µM	2.31µM	i
COC(=O)C1=C(c2ccc3ccccc3c2)C[C@@H]2CC[C@H]1N2C(=O)NCC1CC1	i	i	12µM	9.2µM	i
COC(=O)C1=C(c2ccc(-c3ccccc3)c(F)c2)C[C@@H]2CC[C@H]1N2C(=O)N1CCOCC1	i	?	1.16µM	1.3µM	i
COCCOC(=O)c1c(N)n(Cc2ccc(OC)cc2)c2nc3ccccc3nc12	i	i	?	20.6µM	i
O=C(NCC1=C(c2cccc3ccccc23)C[C@@H]2CC[C@H]1N2Cc1ccco1)c1ccc([N+](=O)[O-])cc1	?	-62	21µM	18µM	?
COC(=O)C1=C(c2ccc(F)cc2F)C[C@@H]2CC[C@H]1N2C(=O)NCCOc1ccc(OC)cc1	i	i	?	?	i
COc1cc(OC)c2c(c1)OC(c1ccc(OC)c(OC)c1)C(O)C2 (stereo not drawn)	nt	nt	i	i	nt
CN1C(=O)C(C2CCCCC2)C(=O)N(C)C1=O	i	i	i	i	i
CCN(CC)P(=O)(Oc1ccccc1)Oc1ccccc1	i	i	?	?	i
O=C(NCCCN1CC1)Nc1cccc2ccccc12	i	i	1.64µM	7.31µM	i
O=C1CCC2(O)C3Cc4ccc(O)c5c4C2(CCN3Cc2ccoc2)C1O5 (stereo not drawn)	i	i	i	i	i
CC(C)C(=O)N1CCC(CN=Cc2c(O)n(C3CCCCC3)c(=O)n(C3CCCCC3)c2=O)CC1	?	?	?	23µM	?
COC(=O)C1=C(c2ccc(F)cc2OCc2ccccc2)C[C@@H]2CC[C@H]1N2C(=O)N1CCC(O)(c2ccc(Cl)cc2)CC1	i	-52.8	?	23.1µM	i
CCCCCCn1c(=O)c(C(=O)Nc2ncccc2C)c(O)c2ccccc21	?	i	4.11µM	1.64µM	?
CNC(=O)Nc1ccc(C(=O)N/N=C\C23CC[C@@H](O)CC2(O)CC[C@@H]2[C@@H]3CCC3(C)C(C4=CC(=O)OC4)CCC23O)cc1 (stereo partly drawn)	?	i	i	i	?
COc1ccc(CN2Cc3cc(N4CCCCC4)ccc3-n3nncc3C2)cc1	i	nt	?	?	i
CCn1c(C)c(C(=O)Nc2ccc(OC)cc2)c2cc(OC)ccc21	i	i	i	?	i
O=C1OC(c2ccc(O)c(S(=O)(=O)O)c2)(c2ccc(O)c(S(=O)(=O)O)c2)c2c(Br)c(Br)c(Br)c(Br)c21	nt	nt	i	i	nt
COc1cccc(NC(=O)c2cccn(Cc3ccccc3C)c2=O)c1	nt	nt	?	25.9µM	nt
Cc1ccc(Cl)cc1N1CCN(c2ncnc3c2nc2n3CCCC2)CC1	nt	nt	?	18.4µM	nt
Cc1ccc(S(=O)(=O)N2CCCCC2)cc1NC(=O)CSc1ncnc2ccccc12	i	-97.2	25.9µM	18.4µM	i
O=C1/C(=C/c2cccc([N+](=O)[O-])c2)N2CCC1CC2	i	-68	i	i	i
SMILES	HT1080NT lethal	IL1B secr inh	TDP1 cell CPT	TDP1 cell noCPT	HT1080 IDH1KD tx
O=C(c1cn(Cc2ccccc2F)c2ncccc12)C(F)(F)F	i	i	i	i	i
O=C1NCN(c2ccccc2)C12CCN(C(c1ccnc3ccccc13)c1nnnn1C1CCCCC1)CC2 (stereo not drawn)	i	i	?	?	i
COC1C(O)C(OC2CC[C@]3(C=O)C4C(OC(C)=O)C[C@@]5(C)C(C6=CC(=O)OC6)CC[C@]5(O)C4CC[C@]3(O)C2)OC(C)C1OC(C)=O (stereo partly drawn)	nt	nt	i	i	nt
O=C(CCC(=O)N1CCC2(CC1)OCCO2)Nc1nnc(C2CCCCC2)s1	i	i	i	i	i
CCCCCNC(=O)C(c1ccncc1)n1c(=O)c(-c2cc3ccccc3[nH]2)nc2ccccc21 (stereo not drawn)	?	?	16.4µM	?	16.4µM
C/C(=N\Nc1ccccc1)c1c(O)n(Cc2ccccc2)c(=O)[nH]c1=O	?	i	15µM	?	?
COC12c3ccccc3-c3ccccc3C1C(C(=O)O)C2C(=O)O (stereo not drawn)	i	i	i	i	i
C=CCn1c(O)c(C(CC)=NCCCO)c(=O)[nH]c1=O	i	i	i	8.2µM	i
C=C1C(=O)O[C@@H]2C[C@@H](C)[C@@H]3C4OC4C(=O)[C@@]3(C)[C@@H](O)[C@H]12 (stereo partly drawn)	14.6µM	-113.0	1.03µM	0.517µM	9.2µM
COc1cccc(CN2CCC(n3nccc3NC(=O)CCOc3ccccc3)CC2)c1O	i	i	?	i	i
CN1CCN(c2ncnc(Cl)c2N)CC1	i	i	i	i	i
NCCc1cccc(O)c1	nt	nt	i	i	nt
Cc1cccc(Cn2cccc(C(=O)Nc3ccc(F)cc3F)c2=O)c1	nt	nt	i	?	nt
COc1ccc(C2SCC(=O)Nc3c2c(=O)[nH]n3C2CCCCCC2)cc1OC (stereo not drawn)	i	i	i	?	i
CCC(=NCc1ccc(F)cc1)c1c(O)n(C)c(=O)n(C)c1=O	i	i	23.1µM	18.4µM	i
CN(C)CCO	nt	nt	i	i	nt
CCN(CC)C(=O)C(C(=O)c1cccc([N+](=O)[O-])c1)n1cc(Cl)ccc1=O (stereo not drawn)	i	i	i	?	i
COc1ccc(C(c2nnnn2C2CCCC2)N2CCC3(CC2)C(=O)NCN3c2ccccc2)cc1 (stereo not drawn)	?	i	?	?	?
CNC(=O)Oc1cccc2ccccc12	nt	i	?	?	nt
CCOc1ccc(S(=O)(=O)Nc2cccc(C(=O)N3CCN(c4ccccn4)CC3)c2)cc1	i	i	13µM	16µM	i
O=C(Nc1ccccc1)N1CCC2(CC1)CCN(C(=O)Oc1ccccc1)CC2	nt	nt	i	?	nt
COc1cccc(-n2c(SCC(=O)c3ccc(Cl)cc3)nc3c([nH]c4ccccc43)c2=O)c1	nt	nt	3.66µM	4.11µM	nt
COC(=O)c1cc(NC(=O)Cn2nc(-c3ccccc3)c3c(c2=O)CCCC3)cc(C(=O)OC)c1	nt	nt	?	18µM	nt
COc1cc(OC)c(OC)cc1C=O	i	i	i	?	i
CC(C)CCOP(=O)(c1ccc(N(C)C)cc1)C(O)c1ccc(C(C)C)cc1 (stereo not drawn)	i	-58	?	21µM	i
SMILES	HT1080NT lethal	IL1B secr inh	TDP1 cell CPT	TDP1 cell noCPT	HT1080 IDH1KD tx
C[C@]12CCC(=O)C=C1CCc1ccc(O)cc12	nt	nt	i	i	nt
CC(NC(=O)c1cc(F)ccc1F)c1nnc2n1CCN(Cc1ccc(-c3ccccc3)cc1)CC2 (stereo not drawn)	nt	nt	i[9.04 µM]	?	nt
COc1ccc(NC2=NC(C)(C)CS2)cc1	i	-55	i	i	i
CC1O[C@@H](O[C@@H]2C(O)C[C@H](O[C@@H]3C(O)C[C@@H](OC4CC[C@@]5(C)C6CC[C@]7(C)C(C8=CC(=O)OC8)CC[C@@]7(O)C6CC[C@@H]5C4)OC3C)OC2C)CC(O)[C@H]1O (stereo partly drawn)	nt	nt	1µM	0.73µM	nt
COc1cc2c(cc1OC)-c1c(OC)c(OC)c(CO)c3c1C(C2)N(C)CC3 (stereo not drawn)	nt	nt	i	i	nt
CC(=O)OC1CC(OC2C(O)CC(OC3C(O)CC(OC4CCC5(C)C(CCC6C5CC(O)C5(C)C(C7=CC(=O)OC7)CCC65O)C4)OC3C)OC2C)OC(C)C1OC1OC(CO)C(O)C(O)C1O (stereo not drawn)	0.366µM	-66.0	1.3µM	0.651µM	0.206µM
O=C(Cc1ccccc1)N1CCN(Cc2cccnc2)CC1	i	i	i	i	i
